Read-out in test [1]: TIMP metallopeptidase inhibitor 1 (TIMP1), TIMP1 (gene 7076)
The test can be described thus: BSK_hDFCGF_TIMP1: BioMAP Diversity Plus: hDFCGF Assay for TIMP metallopeptidase inhibitor 1 (TIMP1) Biomarker Activity (AID 2283062). Particulars: primary human foreskin fibroblasts; actives raise or lower the signal. An outline of the steps: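 Fibroblasts from human foreskin are treated with test chemical and harvested at 24 h. TIMP-1 is quantified by ELISA, and gain or loss of signal is scored against DMSO.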

Read-out in test [2]: Monokine induced gamma interferon (MIG), CXCL9 (gene 4283)
The test can be described thus: BSK_hDFCGF_MIG: BioMAP Diversity Plus: hDFCGF Assay for Monokine induced gamma interferon (MIG) Biomarker Activity (AID 2283063). Conditions: primary human foreskin fibroblasts; actives raise or lower the signal. An outline of the steps: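 MIG signal, determined by ELISA, reflects 24 h chemical exposure of human skin primary fibroblasts. DMSO serves as negative control and baseline.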

Read-out in test [3]: Matrix Metallopeptidase 1 (MMP1), MMP1 (gene 4312)
Nature of the test: BSK_hDFCGF_MMP1: BioMAP Diversity Plus: hDFCGF Assay for Matrix Metallopeptidase 1 (MMP1) Biomarker Activity (AID 2283064). Conditions: primary human foreskin fibroblasts; actives raise or lower the signal. An outline of the steps:
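ELISA read-out of MMP1 from human foreskin fibroblasts (primary skin cells), 24 h post-dose. Gain or loss of signal was fitted bidirectionally versus DMSO negative control; cytotoxicity was checked by SRB in parallel cultures.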

Read-out in test [4]: Vascular cell adhesion molecule 1 (VCAM1), VCAM1 (gene 7412)
Nature of the test: BSK_hDFCGF_VCAM1: BioMAP Diversity Plus: hDFCGF Assay for Vascular cell adhesion molecule 1 (VCAM1) Biomarker Activity (AID 2283065).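 On AC50: VCAM-1 protein level quantified by ELISA after 24 h chemical exposure.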 Particulars: primary human foreskin fibroblasts; actives raise or lower the signal. An outline of the steps: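 Cells are dosed, cultured for 24 h, then VCAM-1 is quantified by ELISA; signal increases and decreases are both fitted relative to DMSO.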

Read-out in test [5]: Plasminogen activator inhibitor-1 (PAI1), SERPINE1 (gene 5054)
Nature of the test: BSK_hDFCGF_PAI1: BioMAP Diversity Plus: hDFCGF Assay for Plasminogen activator inhibitor-1 (PAI1) Biomarker Activity (AID 2283066). Particulars: primary human foreskin fibroblasts; actives raise or lower the signal. An outline of the steps:
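ELISA readout of PAI-1 from primary human skin fibroblast cultures, 24 h after compound addition. Gain or loss of signal was fitted bidirectionally against DMSO baseline.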

Read-out in test [6]: Intercellular Adhesion Molecule 1 (ICAM1), ICAM1 (gene 3383)
The test can be described thus: BSK_KF3CT_ICAM1: BioMAP Diversity Plus: KF3CT Assay for Intercellular Adhesion Molecule 1 (ICAM1) Biomarker Activity (AID 2283067). Conditions: primary human keratinocytes with fibroblasts; actives raise or lower the signal. An outline of the steps:
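Dose the keratinocyte/fibroblast co-culture, wait 24 h, measure ICAM-1 by ELISA, then fit increases or decreases against DMSO. Cytotoxicity is checked in parallel cultures by SRB total-protein staining.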

Read-out in test [7]: Interferon-gamma inducible Protein 10 (IP10), CXCL10 (gene 3627)
The test can be described thus: BSK_KF3CT_IP10: BioMAP Diversity Plus: KF3CT Assay for Interferon-gamma inducible Protein 10 (IP10) Biomarker Activity (AID 2283068). Particulars: primary human keratinocytes with fibroblasts; actives raise or lower the signal. An outline of the steps: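 Signal is secreted/surface IP-10 by ELISA in a human primary skin co-culture of keratinocytes and foreskin fibroblasts, taken 24 h post-dosing; DMSO served as negative control.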

The nature of test [8]: BSK_KF3CT_SRB: Viability Assessment in the BioMAP Diversity Plus: KF3CT Assay (AID 2283069). Particulars: primary human keratinocytes with fibroblasts. An outline of the steps:
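SRB read-out at 560 nm (0.1% stain, TCA-fixed cells) gauges overt cytotoxicity in a human skin keratinocyte–fibroblast co-culture 24 h post-dosing. Signal change was fitted bidirectionally relative to DMSO control.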

Read-out in test [9]: Interleukin-1 alpha (IL1a), IL1A (gene 3552)
Nature of the test: BSK_KF3CT_IL1a: BioMAP Diversity Plus: KF3CT Assay for Interleukin-1 alpha (IL1a) Biomarker Activity (AID 2283070). Particulars: primary human keratinocytes with fibroblasts; actives raise or lower the signal. An outline of the steps:
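Primary skin co-culture (keratinocytes, foreskin fibroblasts), 24 h exposure; ELISA for IL-1a; bidirectional curve fit vs DMSO.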

Read-out in test [10]: TIMP metallopeptidase inhibitor 2 (TIMP2), TIMP2 (gene 7077)
The test can be described thus: BSK_KF3CT_TIMP2: BioMAP Diversity Plus: KF3CT Assay for TIMP metallopeptidase inhibitor 2 (TIMP2) Biomarker Activity (AID 2283071). Particulars: primary human keratinocytes with fibroblasts; actives raise or lower the signal. An outline of the steps:
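ELISA readout of TIMP-2 in keratinocyte plus foreskin fibroblast co-cultures (human skin primary cells), 24 h post-dose. Gain or loss of signal fitted relative to DMSO.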

Read-out in test [11]: Transforming growth factor beta 1 (TGFb1), TGFB1 (gene 7040)
The test can be described thus: BSK_KF3CT_TGFb1: BioMAP Diversity Plus: KF3CT Assay for Transforming growth factor beta 1 (TGFb1) Biomarker Activity (AID 2283072). Conditions: primary human keratinocytes with fibroblasts; actives raise or lower the signal. An outline of the steps:
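Read-out: ELISA for TGF-b1 in keratinocyte/foreskin fibroblast human skin co-culture, 24 h after dosing; bidirectional curve fit vs DMSO baseline; gain or loss of signal scored.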

Read-out in test [12]: C-C motif chemokine 2 (Homo sapiens) (UniProt P13500)
Nature of the test: BSK_KF3CT_MCP1: BioMAP Diversity Plus: KF3CT Assay for Monocyte Chemoattractant Protein 1 (MCP1/CCL2) Biomarker Activity (AID 2283073). Conditions: primary human keratinocytes with fibroblasts; actives raise or lower the signal. An outline of the steps:
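Keratinocytes and foreskin fibroblasts were co-cultured, dosed with chemical, and sampled 24 h later. MCP-1 was quantified by ELISA, and the endpoint was analyzed with bidirectional fitting using DMSO as negative control.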

Read-out in test [13]: Matrix Metallopeptidase 9 (MMP9), MMP9 (gene 4318)
The test can be described thus: BSK_KF3CT_MMP9: BioMAP Diversity Plus: KF3CT Assay for Matrix Metallopeptidase 9 (MMP9) Biomarker Activity (AID 2283074).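 On AC50: MMP9 protein level quantified by ELISA in the co-culture.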 Particulars: primary human keratinocytes with fibroblasts; actives raise or lower the signal. An outline of the steps:
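ELISA read-out of MMP-9 at 24 h post-dosing in a co-culture of human skin keratinocytes and foreskin fibroblasts. Gain or loss of signal was fitted in both directions against DMSO.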

Read-out in test [14]: urokinase plasminogen activator (uPA), PLAU (gene 5328)
The test can be described thus: BSK_KF3CT_uPA: BioMAP Diversity Plus: KF3CT Assay for urokinase plasminogen activator (uPA) Biomarker Activity (AID 2283075). Particulars: primary human keratinocytes with fibroblasts; actives raise or lower the signal. An outline of the steps:
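Skin co-culture (keratinocytes + foreskin fibroblasts), human primary; 24 h post-dose; uPA by ELISA; gain/loss fit vs DMSO baseline.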

Read-out in the next test: CD40, CD40 (gene 958)
The test can be described thus: BSK_LPS_CD40: BioMAP Diversity Plus: LPS Assay for CD40 Biomarker Activity (AID 2283076). Conditions: primary human HUVEC with PBMC; actives raise or lower the signal. An outline of the steps: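 CD40 signal, measured by ELISA, is fitted in both directions relative to DMSO vehicle. The system is an LPS-driven human vascular primary co-culture of endothelial cells and PBMC, sampled 24 h after compound addition.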

Read-out in test [15]: E-selectin (Homo sapiens) (UniProt P16581)
The test can be described thus: BSK_LPS_Eselectin: BioMAP Diversity Plus: LPS Assay for Eselectin Biomarker Activity (AID 2283077). Conditions: primary human HUVEC with PBMC; actives raise or lower the signal. An outline of the steps:
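Signal of E-selectin, detected by ELISA, served as the endpoint; cells were umbilical vein endothelium with PBMC, read 24 h after treatment. DMSO defined baseline, and both increases and decreases were fitted.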

Read-out in test [16]: Interleukin-8 (IL8), CXCL8 (gene 3576)
Nature of the test: BSK_LPS_IL8: BioMAP Diversity Plus: LPS Assay for Interleukin-8 (IL8) Biomarker Activity (AID 2283078). Particulars: primary human HUVEC with PBMC; actives raise or lower the signal. An outline of the steps:
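Endothelial cells and PBMC from human donors are co-cultured, treated with chemicals and LPS, then assayed for IL-8 by ELISA after 24 h. Parallel SRB staining (0.1% SRB after 10% TCA fixation, 560 nm) flags cytotoxicity.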

A short description of test [17]: BSK_LPS_SRB: Viability Assessment in the BioMAP Diversity Plus: LPS Assay (AID 2283079).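 Further: total protein by sulforhodamine B absorbance as a cytotoxicity measure; measured one day after compound addition.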 Conditions: primary human HUVEC with PBMC. An outline of the steps: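 Overt cytotoxicity was gauged by sulforhodamine B total-protein staining in a primary human vascular endothelial and mononuclear cell co-culture 24 h post-dosing. Activity was fitted in both directions relative to DMSO.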

Read-out in test [18]: Interleukin-1 alpha (IL1a), IL1A (gene 3552)
The test can be described thus: BSK_LPS_IL1a: BioMAP Diversity Plus: LPS Assay for Interleukin-1 alpha (IL1a) Biomarker Activity (AID 2283080). Particulars: primary human HUVEC with PBMC; actives raise or lower the signal. An outline of the steps:
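Measured: IL-1 alpha via ELISA at 24 h in LPS-activated human umbilical vein endothelium–PBMC co-culture. Baseline: DMSO, bidirectional fitting.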

Read-out in test [19]: Monocyte Chemoattractant Protein-1 (MCP1), CCL2 (gene 6347)
Nature of the test: BSK_LPS_MCP1: BioMAP Diversity Plus: LPS Assay for Monocyte Chemoattractant Protein-1 (MCP1) Biomarker Activity (AID 2283081).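 On AC50: secreted MCP-1 protein quantified by ELISA in culture supernatant.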 Conditions: primary human HUVEC with PBMC; actives raise or lower the signal. An outline of the steps:
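LPS-stimulated HUVEC/PBMC co-culture; chemical, 24 h; MCP-1 by ELISA; bidirectional fit vs DMSO; cytotoxicity via SRB (0.1% stain, 10% TCA fix, 560 nm) in parallel wells.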

The record followed here is PubChem BioAssay (EPA / NIEHS).

Usually AC50 stands for the midpoint of the concentration-response curve, whichever way the signal moves.

“And” between values parts separate entries of the source, which are not always exact repeats. Equal entries are not always repeated. Some compounds were tested as several samples or in several runs, with calls that do not always agree. The source made the active and inactive calls. How the source made its calls: active means hit-call score of the fitted dose curve at least 0.9, where 1 is the maximum; inactive means score below 0.9.

Chain of E-selectin (Homo sapiens) (P16581 whole entry, looked up): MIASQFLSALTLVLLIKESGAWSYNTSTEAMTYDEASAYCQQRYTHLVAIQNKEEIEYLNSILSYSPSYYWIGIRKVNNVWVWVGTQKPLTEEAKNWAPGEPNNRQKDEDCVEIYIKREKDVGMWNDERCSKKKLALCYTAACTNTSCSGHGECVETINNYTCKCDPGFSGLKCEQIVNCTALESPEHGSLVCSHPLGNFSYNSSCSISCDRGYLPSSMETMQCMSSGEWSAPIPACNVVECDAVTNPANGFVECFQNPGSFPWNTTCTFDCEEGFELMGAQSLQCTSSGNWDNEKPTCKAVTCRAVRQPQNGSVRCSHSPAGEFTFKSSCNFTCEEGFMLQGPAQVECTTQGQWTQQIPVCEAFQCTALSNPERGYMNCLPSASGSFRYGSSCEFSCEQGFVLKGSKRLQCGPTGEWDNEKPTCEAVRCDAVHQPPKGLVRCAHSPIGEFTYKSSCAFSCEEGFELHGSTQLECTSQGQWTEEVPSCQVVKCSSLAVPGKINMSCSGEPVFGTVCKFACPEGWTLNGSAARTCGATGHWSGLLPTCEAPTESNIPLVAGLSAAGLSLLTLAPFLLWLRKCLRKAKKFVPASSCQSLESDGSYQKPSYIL

On to `Cc1ccccc1O`, for which the result in test [1], in test [2], in test [3], in [4], in [5] and in test [6] was inactive. In addition, the result in [7], in test [8], in test [9], in [10], in [11] and in test [12] was inactive. Also, the outcome was “inactive” in [13]; “inactive” in test [14]; “inactive” in the test with CD40, CD40 (gene 958); “inactive” in test [15]; “inactive” in test [16]; “inactive” in [17]. Further, the outcome in [18] was inactive.

Regarding `CCNc1nc(NC(C)C)nc(SC)n1`, the result in test [1], in test [2], in [3], in test [4], in test [5] and in test [6] was inactive. For the same molecule, the outcome in test [7], in [8], in [9], in [10], in test [11] and in test [12] was inactive. In addition, the result in [13], in test [14], in test [15], in [16], in test [17] and in test [18] was inactive. For the same molecule, in test [19], the outcome was inactive.

`Cc1cccc(C)c1N`: the outcome in test [1], in test [2], in test [3], in test [4], in test [5] and in [6] was inactive. The outcome in test [7], in test [9], in test [10], in [11], in test [12] and in test [13] was inactive. The outcome in [14], in [15], in test [16], in test [17] and in test [18] was inactive.

As to `Cc1ccccc1[N+](=O)[O-]`, the result in [1], in test [2], in [3], in test [4], in [5] and in test [6] was inactive. Further, the result in test [7], in test [9], in [10], in test [11], in test [12] and in [13] was inactive. Further, the outcome in test [14] is “inactive”; with CD40, CD40 (gene 958), “inactive”; in [15], “inactive”; in test [16], “inactive”; in [17], “inactive”; in test [18], “inactive”.

For the molecule `Oc1c(Cl)c(Cl)c(Cl)c(Cl)c1Cl`, the half-maximal activity concentration (AC50) is 13.7 µM (active) in test [1]; 33.1 µM (active) in [3]; 10.2 µM (active) and 4.61 µM (active) in [4]; 10.2 µM (active) and 9.72 µM (active) in test [5]; 10.2 µM (active) and 16.6 µM (active) in test [6]; 12.9 µM (active) and 20 µM (active) in test [7]. Besides, the AC50 in [8] was 6.37 µM (active); in test [9] it was 20 µM (active); in test [10] it was 2.02 µM (active) and 17.3 µM (active); in test [11] it was 15 µM (active); in test [12], 10.8 µM (active); in test [13], 6.97 µM (active) and 6.46 µM (active). Moreover, the AC50 is 27.4 µM (active) in [14]; 27.1 µM (active) in [15]; 33.1 µM (active) in test [16]; 15.1 µM (active) and 26.4 µM (active) in test [17]; 34.4 µM (active) in test [18]; 2.92 µM (active) and 30.4 µM (active) in test [19]. Further, the outcome in test [1], in test [3], in test [8], in test [9], in test [11] and in test [12] was inactive. Also, the outcome in [14], in test [15], in test [16] and in test [18] was inactive.
